Compounds with a hit are over-represented: about 8% of the library has one in this group of screens.
HT1080NT lethal = kills 2HG-producing HT-1080-NT fibrosarcoma cells. HT-1080-NT fibrosarcoma viability, CellTiter-Glo ATP luminescence, 48 h. Potency, µM (series often up to 46.1 µM), inactives show at the top dose activity, negative = less viability, hits mostly cytotoxic. 360,000 compounds, 1.6% hits;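 also: NT is the 2HG producing partner of a matched IDH1 knockdown line; 0% = DMSO-treated cells and -100% = media-only wells without cells; nearly all actives have a fitted effect of over 55% in size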
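750 cells/well, RPMI + 5% FBS; 2 h settle, compound pin-transfer, 48 h at 37 degrees C. CellTiter-Glo 10 min RT, luminescence. Normalized to DMSO and media-only wells.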
SW480 rerep = DNA re-replication induction in SW480 cells. SW480 DNA re-replication, Hoechst DNA content imaging, 48 h. Potency, µM (highest dose often 46.1 µM), without a hit: at the top dose re-replication activation, most hits filed as activators. 340,000 compounds, 1.8% hits; also: % of control where 0% means no effect; nearly all actives have a fitted effect of over 55% in size
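Readout is total intensity of Hoechst-stained nuclei, excited at 405 nm and collected at 500-530 nm. Compound treatment lasted 48 hr at 37 C in 5% CO2 before staining.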
KB-3-1 tox = kills parental KB-3-1 adenocarcinoma cells. KB-3-1 viability, CellTiter-Glo ATP luminescence, 72 h. Potency, µM (highest dose often 46.1 µM), most hits filed as cytotoxic. 400,000 compounds, 1.4% hits. AID 1347075; also: % is scaled to controls: 0 for no effect and ±100 for the full control effect; nearly all actives have a fitted effect of over 60% in size
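Parental KB-3-1 adenocarcinoma cells in phenol-red-free DMEM with 10% FBS were pin-treated with compounds at several concentrations, incubated 72 h at 37 °C, and viability read by CellTiter-Glo luminescence; concentration-effect curves were fitted after normalization.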
HT1080 IDH1KD tx = HT-1080 IDH1 knockdown cell toxicity (counter line); HT-1080 IDH1 knockdown viability, ATP luminescence, 48 h; Potency, µM (series often up to 46.1 µM), inactives show at the top dose activity, negative = toxicity, hits mostly cytotoxic; 360,000 compounds, 2% hits;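 also: 0% = DMSO wells and -100% = cell-free medium wells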
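Luminescent ATP read-out (CellTiter-Glo, 10 min at room temperature) after 48 h compound exposure at 37 °C gave viability of IDH1-knockdown HT-1080 cells. Activity was normalised to DMSO and cell-free wells, then fitted as concentration-response curves.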
KB-V1 MDR tox = KB-V1 MDR subline cytotoxicity | KB-V1 MDR cells viability, CellTiter-Glo, 72 h | Potency, µM (series often up to 46.1 µM), actives largely listed as cytotoxic | 400,000 compounds, 3.4% hits | AID 1347076; also: % is scaled to controls: 0 for no effect and ±100 for the full control effect; nearly all actives have a fitted effect of over 60% in size
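Luminescent ATP read-out (CellTiter-Glo, 10 min) measures survival of drug-selected KB-V1 MDR cells after 72 h, 37 degrees C compound exposure. Medium: phenol-red-free DMEM, 10% FBS. Values from fitted concentration-response curves.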
MCF10A rerep = induces DNA re-replication in MCF 10a normal breast cells | MCF 10A DNA re-replication, Hoechst nuclear intensity, 48 h | Potency, µM (top dose mostly 46.1 µM), for the others: at the highest dose activity, positive = re-replication, usual class: activators | 350,000 compounds, 2.9% hits; also: % of control where 0% means no effect; nearly all actives have a fitted effect of over 50% in size
* marks the source's active call; other numbers are inactive results; ! = a repeat was not active; [ ] = another dose, or the depositor's remark. Calls follow the shape of the dose curve; as a rule, active = well fitted curve in the direction sought with a large enough effect; inconclusive = small, poorly fitted or top-dose-only effect, or another doubt; inactive = no such curve, though single readings can be large; an effect the other way counts as inactive or inconclusive. Potency is read from the fitted curve at half-maximal effect.

For COc1cc(C2C3=C(CCCC3=O)Nc3[nH]n(-c4ccccc4)c(=O)c32)ccc1OC(C)=O (centres undefined) the results were HT1080NT lethal 1%, SW480 rerep 21µM*, KB-3-1 tox inactive, HT1080 IDH1KD tx 3%, KB-V1 MDR tox inactive and MCF10A rerep 7.3µM*.
`COc1ccccc1N1CCN(C(=O)NCc2ccc(Cl)cc2)CC1` gave HT1080NT lethal -12%, SW480 rerep -24%, KB-3-1 tox inactive, HT1080 IDH1KD tx -8%, KB-V1 MDR tox inactive and MCF10A rerep 0%.
For Cc1cc(C)cc(NS(=O)(=O)c2ccc3c(c2)c(=O)n(C)c(=O)n3C)c1 the results were HT1080NT lethal 6.3µM*, SW480 rerep -6%, KB-3-1 tox 8.2µM*, HT1080 IDH1KD tx 3.2µM*, KB-V1 MDR tox inconclusive and MCF10A rerep -3%.
For CC(C)Oc1ccc(C(=O)Nc2ccc3c(c2)CCCN3C(=O)c2cccs2)cc1 the results were KB-3-1 tox 6.5µM* and KB-V1 MDR tox inconclusive.
Screening COC(=O)/C(=C\Nc1ccc(Cl)cc1Cl)NC(=O)c1ccc(Cl)cc1Cl returned HT1080NT lethal inconclusive, SW480 rerep 19%, KB-3-1 tox inconclusive, HT1080 IDH1KD tx inconclusive, KB-V1 MDR tox inconclusive and MCF10A rerep 12µM*.
Screening COc1ccc(-c2onc(C)c2-c2ccc(C(=O)OC(C)C)o2)c(O)c1 returned HT1080NT lethal 5%, SW480 rerep 16%, KB-3-1 tox inconclusive, HT1080 IDH1KD tx 3%, KB-V1 MDR tox 21µM* and MCF10A rerep inconclusive.
Screening CCOC(=O)C(C)(C)N(Cc1ccc(C)cc1)S(=O)(=O)c1ccc(Cl)c([N+](=O)[O-])c1 returned HT1080NT lethal inconclusive, SW480 rerep inconclusive, KB-3-1 tox inactive, HT1080 IDH1KD tx inconclusive, KB-V1 MDR tox inactive and MCF10A rerep 12µM*.
Cc1cccc(NCc2ccccc2O)c1C was read as HT1080NT lethal -12%, SW480 rerep -10%, KB-3-1 tox inactive, HT1080 IDH1KD tx -26%, KB-V1 MDR tox inactive and MCF10A rerep 0%.
For CCOc1ccc(NC(=O)NCCCSC2CCCCC2)cc1 the results were HT1080NT lethal -1%, SW480 rerep 4%, KB-3-1 tox inactive, HT1080 IDH1KD tx -11%, KB-V1 MDR tox inactive and MCF10A rerep 3%.
Cc1ccc(C(=O)c2cc(C)sc2NC(=O)CN2CCN(C(=O)c3ccco3)CC2)cc1 was read as HT1080NT lethal inconclusive, SW480 rerep inconclusive, KB-3-1 tox inactive, HT1080 IDH1KD tx inconclusive, KB-V1 MDR tox inconclusive and MCF10A rerep 28%.
Screening O=C(CCCN1C(=O)/C(=C/c2cccs2)SC1=S)Nc1cccnc1 returned HT1080NT lethal -2%, SW480 rerep -46%, KB-3-1 tox inactive, HT1080 IDH1KD tx -15%, KB-V1 MDR tox inactive and MCF10A rerep -28%.
`COC(=O)c1c(-c2ccc(C)cc2)csc1NC(=O)Cc1ccc(OC)c(OC)c1` gave HT1080NT lethal -1%, SW480 rerep 6%, KB-3-1 tox inconclusive, HT1080 IDH1KD tx -2%, KB-V1 MDR tox 2.6µM* and MCF10A rerep inconclusive.
CC1(C)CC(=O)C(N=Nc2ccc(-c3ccccc3)cc2)=C(O)C1 was read as HT1080NT lethal 4%, SW480 rerep -61%, KB-3-1 tox inactive, HT1080 IDH1KD tx 10%, KB-V1 MDR tox inactive and MCF10A rerep 0.73µM*.
For CCCOc1ccc(C(=O)NCCC(=O)NCCCC(=O)OCC)cc1 the results were HT1080NT lethal 6%, SW480 rerep -5%, KB-3-1 tox inactive, HT1080 IDH1KD tx 8%[9.24 µM], KB-V1 MDR tox inactive and MCF10A rerep inconclusive.
For CS(=O)(=O)N(CC(=O)NCCSC1CCCCC1)c1cccc(F)c1 the results were HT1080NT lethal 10%, SW480 rerep -6%, KB-3-1 tox inactive, HT1080 IDH1KD tx 4%, KB-V1 MDR tox 15µM* and MCF10A rerep inconclusive.
Screening CCN1CCN(S(=O)(=O)c2ccc(S(=O)(=O)NC3CC3)cc2)CC1 returned HT1080NT lethal 0%, SW480 rerep inconclusive, KB-3-1 tox inactive, HT1080 IDH1KD tx 5%, KB-V1 MDR tox inactive and MCF10A rerep 0%.
For Cc1ccc(CNC(=O)c2cc3c(C)nc4ccccc4c3o2)cc1 the results were HT1080NT lethal 4%, SW480 rerep -3%, KB-3-1 tox inactive, HT1080 IDH1KD tx -1%, KB-V1 MDR tox inactive and MCF10A rerep 4%.
For COc1ccccc1CNC(=O)/C=C/c1ccc(S(=O)(=O)N2CCOCC2)cc1 the results were HT1080NT lethal 0%, SW480 rerep -2%, KB-3-1 tox inactive, HT1080 IDH1KD tx -11%, KB-V1 MDR tox inactive and MCF10A rerep -2%.
For CCN(CC(=O)Nc1c(C(=O)OC)[nH]c2ccc(C)cc12)c1ccc2c(c1)OCO2 the results were HT1080NT lethal 1%, SW480 rerep 13%, KB-3-1 tox inactive, HT1080 IDH1KD tx 0%, KB-V1 MDR tox 7.3µM* and MCF10A rerep inconclusive.
CC1CCN(S(=O)(=O)N2CCC(C(=O)NCc3cccs3)CC2)CC1 was read as HT1080NT lethal 18%, SW480 rerep -12%, KB-3-1 tox inactive, HT1080 IDH1KD tx 8%, KB-V1 MDR tox 18µM* and MCF10A rerep -3%.
O=C(CCN1C(=O)/C(=C/c2ccccc2Cl)SC1=S)NC1C=CS(=O)(=O)C1 (centres undefined) was read as HT1080NT lethal -4%, SW480 rerep inconclusive, KB-3-1 tox inactive, HT1080 IDH1KD tx -1%, KB-V1 MDR tox inactive and MCF10A rerep 15µM*.
Screening Cc1ccc(C)c(S(=O)(=O)NCC(=O)OCC(=O)Nc2sccc2C(N)=O)c1 returned HT1080NT lethal 11%, SW480 rerep -2%, KB-3-1 tox inactive, HT1080 IDH1KD tx 20%, KB-V1 MDR tox inactive and MCF10A rerep -2%.
Screening CN(C)c1nc(SCCOC(=O)c2ccccc2)nc(N(C)C)n1 returned HT1080NT lethal 3%, SW480 rerep 5%, KB-3-1 tox inactive, HT1080 IDH1KD tx 7%, KB-V1 MDR tox inconclusive and MCF10A rerep 5%.
`COc1cc(Nc2ccc(C)cc2)c([N+](=O)[O-])nc1[N+](=O)[O-]` gave HT1080NT lethal 3.2µM*, SW480 rerep 0%, KB-3-1 tox inconclusive, HT1080 IDH1KD tx 3.2µM*, KB-V1 MDR tox 5.8µM* and MCF10A rerep -1%.
Screening CCOC(=O)[C@]12CCCC=C1N(Cc1ccc3c(c1)OCO3)C(=O)[C@H](CC(=O)NCCCCc1ccccc1)C2 returned HT1080NT lethal inconclusive, KB-3-1 tox inconclusive, HT1080 IDH1KD tx 12µM* and KB-V1 MDR tox inconclusive.

High-throughput results from PubChem BioAssay.
